Measured values published in PubChem BioAssay (NCI).
Compounds without any hit were thinned out: in the full panel of roughly 83,000, 20% have a hit.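 Negative percent growth values reflect cell death: -40 means 40% of the cells present at the start died, and -100 means all died.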 Values without a mark were called inactive. Active and inactive are the calls of the source. The calls were made as follows: active = growth percent below 10; inactive = the rest.

Legend:
Assay in all cases: NCI-60 one-dose screen, 48 h (100 = growth as untreated, 0 = no growth, -100 = all killed)
EKVX NSCLC = details: 10 µM unless noted
SN12C renal = details: 10 µM unless noted
UO-31 renal = details: 10 µM unless noted
TK-10 renal = details: 10 µM unless noted
ACHN renal = details: 10 µM unless noted
CAKI-1 renal = details: 10 µM unless noted
A498 renal = details: 10 µM
HL-60(TB) leukemia = details: 10 µM unless noted
CCRF-CEM leukemia = details: 10 µM unless noted
MOLT-4 leukemia = details: 10 µM unless noted
SR leukemia = details: 10 µM unless noted
RPMI-8226 leukemia = details: 10 µM unless noted
OVCAR-8 ovarian = details: 10 µM unless noted
OVCAR-5 ovarian = details: 10 µM unless noted
OVCAR-4 ovarian = details: 10 µM unless noted
SK-OV-3 ovarian = details: 10 µM unless noted
IGROV1 ovarian = details: 10 µM unless noted
OVCAR-3 ovarian = details: 10 µM unless noted
HS 578T breast = details: 10 µM unless noted
SK-MEL-2 melanoma = details: 10 µM unless noted

SMILES	growth (EKVX NSCLC)	growth (SN12C renal)	growth (UO-31 renal)	growth (TK-10 renal)	growth (ACHN renal)	growth (CAKI-1 renal)	growth (A498 renal)	growth (HL-60(TB) leukemia)	growth (CCRF-CEM leukemia)	growth (MOLT-4 leukemia)	growth (SR leukemia)	growth (RPMI-8226 leukemia)	growth (OVCAR-8 ovarian)	growth (OVCAR-5 ovarian)	growth (OVCAR-4 ovarian)	growth (SK-OV-3 ovarian)	growth (IGROV1 ovarian)	growth (OVCAR-3 ovarian)	growth (HS 578T breast)	growth (SK-MEL-2 melanoma)
CCNc1nc(Cl)nc(NCC)n1	86.5%	102%	77.1%	116%	102%	77.3%	95.8%	98.4%	96.8%	69.8%	75.8%	94.3%	58.9%	104%	95.6%	109%	29.4%	108%	96.8%	–
COc1ccc2c(c1)c(C1(O)CC(CSC#N)OC1=O)cn2C(=O)c1ccc(Cl)cc1 (configuration not stated)	89.6%	94%	78.5%	103%	94.5%	82.9%	153%	94.6%	82%	93.2%	84.8%	91.9%	98.8%	99.4%	101%	109%	77.2%	108%	101%	–
COC(=O)[C@H](Cc1ccccc1)NNC(=O)c1csc([C@@H](C[C@H](C(C)C)N(C)C(=O)[C@@H](NC(=O)[C@H]2CCCCN2C)C2CC2)OC(C)=O)n1	–	24.3%	42.8%	–	24.8%	21.4%	-3.69% (active)	-55.4% (active)	-2.7% (active)	7.86% (active)	5.77% (active)	7.38% (active)	24.1%	32.5%	41.3%	19.8%	27.4%	4.06% (active)	9.52% (active)	30.6%
NC(CCl)CCl	–	101%	93.3%	–	104%	99.3%	111%	123%	–	105%	108%	99.3%	100%	107%	102%	-100% (active)	110%	100%	–	124%
COc1ccc(NC([Se])=NC23CC4CC(CC(C4)C2)C3)cc1	–	4.39% (active)	-27.3% (active)	–	0.201% (active)	-31% (active)	–	-11.8% (active)	5.94% (active)	5.72% (active)	5.11% (active)	-31.9% (active)	-0.307% (active)	-12.9% (active)	6.53% (active)	-18.2% (active)	3.84% (active)	-32.3% (active)	-5.52% (active)	-8.11% (active)
CN(CCCCN(C)CCOS(C)(=O)=O)CCOS(C)(=O)=O	112%	71.9%	71.5%	98.7%	24.9%	2.42% (active)	85.3%	61.4%	50.3%	28%	12.1%	90.8%	72.6%	97.6%	–	86.7%	65.8%	103%	95.3%	–
ClCCN(CCCl)c1ccc(/C=N/Nc2ncnc3nc[nH]c23)cc1	85.1%	67.2%	54.2%	113%	74.8%	64%	98.4%	92%	42.4%	26.3%	6.32% (active)	91.9%	80%	124%	80.3%	82.6%	28.3%	98.5%	151%	–
CC(=O)O[C@H](C[C@H](C(C)C)N(C)C(=O)[C@@H](NC(=O)[C@H]1CCCCN1C)C(C)C)c1nc(C(=O)N[C@@H](Cc2ccccc2)C[C@H](C)C(=O)O)c(C(C)C)s1	–	16.6%	41.5%	61.6%	27.3%	–	–	-41.4% (active)	3.84% (active)	7.85% (active)	7.04% (active)	17.4%	6.46% (active)	39.1%	46.9%	27%	20.6%	–	–	23.6%
CC1=C(O)[C@@](C)(CCCCC[C@H](C)CCCCc2ccc(O)cc2)OOC1=O	95.4%	88.5%	68.8%	129%	97.5%	80.6%	119%	84.4%	–	86%	50.1%	85%	93.4%	103%	100%	106%	-11.1% (active)	86.5%	98.1%	–
CNC12C3C4C1C1C2C3C41C(=O)N[C@H](C(=O)N(C)[C@H](C[C@@H](OC(C)=O)c1nc(C(=O)N[C@@H](Cc2ccccc2)C[C@H](C)C(=O)OC)cs1)C(C)C)C1CC1 (some centres not stated)	30.9%	31.5%	36.3%	23.4%	23.2%	87.9%	21.3%	-34.9% (active)	-1.11% (active)	-1.54% (active)	-12.7% (active)	-6.94% (active)	20.1%	56.6%	44.5%	40.7%	17%	-32.9% (active)	32.3%	–
COc1ccc(Nc2ccnc3cc(Cl)ccc23)cc1CN(CCCl)CCCl	-15.3% (active)	2.25% (active)	-42.2% (active)	-37.5% (active)	-33.7% (active)	-63.9% (active)	-47.5% (active)	-22.3% (active)	-6.67% (active)	-12.1% (active)	-0.721% (active)	-25.8% (active)	-39.3% (active)	-26.1% (active)	-15.3% (active)	8.86% (active)	-36% (active)	-49.3% (active)	–	–
COC(=O)[C@@H](C)C[C@H](Cc1ccccc1)NC(=O)c1csc([C@@H](C[C@H](C(C)C)N(C)C(=O)[C@@H](NC(=O)[C@H]2CCCN2C)C2CC2)OC(C)=O)n1	–	25.2%	48.2%	–	20.8%	12.7%	-0.976% (active)	-36.8% (active)	6.07% (active)	12.3%	11.2%	13.9%	33.4%	46.8%	51.6%	25.7%	27.1%	–	–	35.8%
C[C@]12CC[C@H]3[C@@H](CC4SC(N)=NC45C/C(=N/NC(N)=O)CC[C@]35C)[C@@H]1CCC2=O (some centres not stated)	-4.54% (active)	18.1%	85.8%	49.2%	32.4%	63%	91.6%	42.8%	-5.86% (active)	13.4%	-21.8% (active)	-6.28% (active)	-2.26% (active)	72.9%	-19.1% (active)	101%	2.9% (active)	-32.3% (active)	36.4%	–
CCOC(=O)[C@@H](C)C[C@H](Cc1ccccc1)NC(=O)c1csc([C@@H](C[C@H](C(C)C)N(C)C(=O)[C@H](CCC(C)C)NC(=O)[C@H]2CCCCN2C)OC(C)=O)n1	–	18.9%	20.6%	–	9.24% (active)	–	-11.5% (active)	-32.3% (active)	9.03% (active)	10.3%	4.32% (active)	12.6%	18%	28.2%	48.2%	2.1% (active)	26.1%	-1.34% (active)	5.53% (active)	28.1%
O=NN1CCCc2cccc(O)c21	–	21.7%	20.9%	95.9%	17.2%	–	86.8%	–	–	51.8%	1.91% (active)	44.5%	24%	115%	63.7%	38.8%	44.4%	–	46.3%	56.1%
O=C(c1ccccc1O)c1[nH]c(Cl)c(Cl)c1-n1c(C(=O)c2ccccc2O)cc(Cl)c1Cl	–	-14.2% (active)	-3.72% (active)	–	-9.76% (active)	-11.1% (active)	-33.3% (active)	–	3.92% (active)	-1.12% (active)	8.12% (active)	-30.1% (active)	8.28% (active)	18.5%	14.5%	-5.75% (active)	23%	–	-16.9% (active)	-36.9% (active)
Cc1cc(C)cc(Nc2nc3c(s2)CC[C@@]2(C)C3=CC[C@@H]3[C@@H]2CC[C@]2(C)C(=O)CC[C@@H]32)c1	89.4%	54.2%	59.4%	77.6%	63.4%	47.4%	78%	57.6%	3.37% (active)	10.3%	12.5%	4.21% (active)	50.4%	93.3%	70%	79.8%	85.2%	23.8%	58.3%	–
CC[S][Hg][Cl]	106%	105%	87.9%	115%	101%	89.7%	115%	113%	93.4%	109%	98.1%	114%	102%	116%	122%	110%	112%	–	106%	–
O=[N+]([O-])c1cc([N+](=O)[O-])c(Nn2c3ccccc3c3ccccc32)c([N+](=O)[O-])c1	–	5.01% (active)	-3.91% (active)	0.75% (active)	–	–	-43.2% (active)	-30.3% (active)	-0.784% (active)	0.889% (active)	1.48% (active)	-20.5% (active)	5.97% (active)	29.4%	6.45% (active)	-17.2% (active)	22.8%	12.4%	5.42% (active)	-50.4% (active)
COc1ccc(-n2c(C)nc3cc(OC)c(OC)cc3c2=O)cc1OC	108%	105%	94.4%	102%	109%	97.3%	95.8%	100%	–	97.2%	95.5%	–	102%	104%	101%	102%	102%	106%	101%	–
O=C1CC2(CC3(Cl)C(Cl)=C(Cl)C2(Cl)C3(Cl)Cl)C(=O)O1 (configuration not stated)	95.7%	107%	63.5%	98.7%	105%	97.9%	98.9%	97.1%	114%	96.5%	–	105%	104%	94.4%	116%	112%	105%	114%	–	–
